Bioassay records: PubChem BioAssay, Paczesny and Yang Labs, IUPUI and University of Michigan
The sample as a whole holds a higher share of hits than the screen did.
ST2 inh: IL1RL1 inhibition. AlphaLISA ST2-Fc/biotin-IL-33 interaction, 1 h. inhibition, % for hits at 17 µM. 78,000 compounds, 2.3% hits. Q01638; in the data active = inhibition above about 30%
Target sequence (Q01638 whole entry, looked up): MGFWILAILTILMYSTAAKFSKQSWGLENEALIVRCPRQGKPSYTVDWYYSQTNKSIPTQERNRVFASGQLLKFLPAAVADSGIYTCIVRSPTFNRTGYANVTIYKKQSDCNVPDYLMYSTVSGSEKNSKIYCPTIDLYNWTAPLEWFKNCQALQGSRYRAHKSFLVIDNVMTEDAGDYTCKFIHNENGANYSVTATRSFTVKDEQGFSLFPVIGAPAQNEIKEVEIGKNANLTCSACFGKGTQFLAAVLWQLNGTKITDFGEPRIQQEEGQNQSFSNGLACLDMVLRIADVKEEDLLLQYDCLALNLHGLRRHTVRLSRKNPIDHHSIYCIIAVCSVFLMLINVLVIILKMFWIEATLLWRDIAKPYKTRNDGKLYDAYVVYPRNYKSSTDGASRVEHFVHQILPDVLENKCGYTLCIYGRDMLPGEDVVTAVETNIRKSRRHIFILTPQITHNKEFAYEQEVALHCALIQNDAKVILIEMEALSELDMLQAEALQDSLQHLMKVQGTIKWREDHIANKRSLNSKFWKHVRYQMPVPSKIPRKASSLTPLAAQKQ
* = called active by the depositor; i = inactive.

SMILES	ST2 inh
Cc1csc(=Nc2ccccc2)n1-c1ccccc1	32.0%*
O=c1n(CCCn2cccc2)nc(C2CCNCC2)n1-c1ccccc1	30.0%*
Cc1ccc2[nH]c3c(c2c1)CCC1C3=NNC1c1ccco1 (configuration not stated)	37.0%*
Cc1ccc2oc(-c3ccc(NC(=O)c4ccc5c(c4)OCCO5)cc3O)nc2c1	32.0%*
Cc1cc(C)c(S(=O)(=O)N=C2C=CC(=O)c3ccccc32)c(C)c1	39.0%*
OCCNc1ncnc2oc(-c3ccccc3)c(-c3ccccc3)c12	35.0%*
C[C@H](C(=O)NCCN1CCOCC1)C1CC[C@@]2(C)Cc3sc(-c4ccccc4)nc3[C@@H](C)[C@@H]2[C@H]1O (some centres not stated)	i
N#CC1=C(N)N(c2ccc(Br)cc2F)C2=C(C(=O)CCC2)C1c1cccs1 (configuration not stated)	i
O=C(Nc1nnc(-c2ccc3c(c2)OCO3)s1)c1ccc(Cl)cc1	i
O=[N+]([O-])c1ccccc1-c1ccc(/C=C/c2ccncc2)o1	49.0%*
CC(C)c1ccc(/C=C2\Sc3ccccc3C2=O)cc1[N+](=O)[O-]	i
O=C1C(=O)N(Cc2ccccc2)c2ccc(Br)cc21	30.0%*
COc1ccc(C2=Nc3ccccc3N=C(c3cc(OC)ccc3O)C2)cc1	i
COc1ccccc1Nc1nc(-c2ccc(F)cc2)cs1	i
COc1ccc(-c2nn(-c3ccccc3)cc2C2SCC(=O)N2Cc2ccccc2)cc1 (configuration not stated)	i
Cc1nc2cc(CCO)ccc2s1	i
CN(C)c1nc2c(c(N3CCn4cncc4C3)n1)CCCC2	i
O=C(Oc1ccccc1)Oc1ccccc1	i
Oc1c(Cl)cc(Br)cc1C=Nc1ccc2oc(-c3ccncc3)nc2c1	i
Cc1cc(Br)ccc1OCC(=O)Nc1ccccc1Cl	i
COc1ccccc1C1C(Oc2ccccc2C)C(=O)N1c1cccc([N+](=O)[O-])c1 (configuration not stated)	33.0%*
C=CC(C)(O)CC/C=C(\C)CCC(O)C(C)(C)O (configuration not stated)	43.0%*
O=C(CCS(=O)(=O)c1cccc2cccnc12)Nc1ccc(F)cc1	i
O=C1c2ccc(Br)cc2C(=O)N1c1cccc(C(F)(F)F)c1	i
CCn1nc(-c2ccccn2)nc2c(=O)n(C)c(=O)nc1-2	i
SMILES	ST2 inh
Cc1cccnc1C(=O)N(CC#Cc1ccccc1)CC(C)C	i
Cc1cccn2c(=O)c(C=NCCO)c(NCc3ccccc3)nc12	i
C=CCN1C(=O)c2ccccc2Sc2ccc(C(=O)O)cc21	i
Cc1cc(/C=C2\NC(=O)N(Cc3ccc(Cl)cc3)C2=O)c(C)n1-c1ccc(C#N)cc1	i
COc1ccc(-c2n[nH]c(CC(C)C)n2)c(OC)n1	i
CCCOc1ccc(/C=c2\sc3nc(-c4cccs4)nn3c2=O)cc1	i
Cc1[nH][nH]c(=O)c1CC(=O)N(C)Cc1ccc2nsnc2c1	i
COc1cccc(C(=O)N2CCN(Cc3cn(CCO)nc3C)CC2)c1	i
Nc1nonc1-c1nc2ccccc2n1CC(=O)Nc1cccc(Br)c1	i
NC(=O)CSc1nc2c([nH]c3ccccc32)c(=O)n1-c1ccccc1	i
CC(=O)N1CCc2c(sc(NC(=O)c3ccc(Cl)s3)c2-c2nc3ccccc3s2)C1	i
CC(=O)N(CN1C(=O)c2ccccc2C1=O)c1ccc(F)cc1	i
COc1cccc(C(=O)Nc2ccc(Nc3nc(C)cc(Nc4ccc(C)cc4)n3)cc2)c1	i
COc1ccc(-c2nccn2Cc2ccccn2)cc1CN1CCCC1	i
CNC(=O)C(C)N(C)Cc1cccc(C(=O)OC)c1 (configuration not stated)	i
COc1cccc(-n2cc(CN(C)Cc3ccc(O)c(Cl)c3)cn2)c1	i
CC1=C(C(=O)Nc2ccccc2)C(c2ccc(OCc3ccc(C)cc3)cc2)n2ncnc2N1 (configuration not stated)	i
CCOC(=O)N1CCC(NCc2n[nH]c3c2CCCCC3)CC1	i
C=CCNc1nc2ccccn2c(=O)c1/C=C1\SC(=O)N(CCC)C1=O	i
CC(=O)c1ccc(N2C[C@@H]3CN(c4ncccn4)C[C@]3(C(=O)O)C2)nc1	i
Nc1c(Br)cc(O)c2c1C(=O)c1ccccc1C2=O	68.0%*
COc1cc(-c2ccc3cc[nH]c3c2)cc(OC)c1OC	i
O=[N+]([O-])c1cccc(-c2noc([C@@H]3C[C@@H](O)CN3Cc3ccc(Cl)cc3)n2)c1	i
Cc1cc(C)nc(NC(=O)COc2ccc(C(C)(C)C)cc2)n1	i
COc1cc(Cl)c(C)cc1NC(=O)c1ccc([N+](=O)[O-])c(C)c1	i
SMILES	ST2 inh
COCCN(CC1CCCN(C2Cc3ccccc3C2)C1)C(=O)Cn1nc2ccccc2n1 (configuration not stated)	i
CCCCn1c(C)nc2c(sc3nc4c(cc32)COC(C)(C)C4)c1=O	i
COc1ccccc1OCC(=O)Nc1c(C(=O)Nc2cccc(F)c2)oc2ccccc12	i
Cc1ccc(N2CC(C(=O)NC3CCCCC3)CC2=O)cc1 (configuration not stated)	i
CC(=O)N1CCc2c(nc(C)nc2N2CCN(CCc3ccncc3)CC2)C1	i
COc1cc(C(=O)Nc2ccc(-c3nc4cc(C)ccc4o3)c(O)c2)cc(OC)c1OC	i
Cc1cc(OCC(O)CNC(C)(C)C)ccc1C(C)C (configuration not stated)	i
O[C@@H]1C[C@@H](c2nc(-c3ccncc3)no2)N(Cc2ccccc2)C1	i
CCSC1=N/C(=C\c2c(OC)cc(OC)cc2OC)C(=O)S1	38.0%*
COC(=O)C1=C(C)N=C2SC(C)C(=O)N2C1c1ccc(Br)cc1 (configuration not stated)	i
C=CCNC(=O)c1cc2c(=O)n3cccc(C)c3nc2n(CCCn2ccnc2)c1=N	31.0%*
Cc1ccc(CNS(=O)(=O)NCc2ccccc2)c(F)c1F	i
O=C(Nc1c(C(=O)Nc2cccc(F)c2)oc2ccccc12)c1ccco1	i
COc1ccc(NC(=O)c2sc3cc(C)ccc3c2Cl)c(OC)c1	i
Cc1ccc2nc(-c3ccc(C)o3)c(Nc3ccccc3)n2c1	i
O=C(Nc1cccc([N+](=O)[O-])c1)c1cc(I)ccc1Cl	i
Cc1nn(C)c(C)c1-c1ccnc(NCc2ccc3c(c2)OCCCO3)n1	i
COc1ccc(C(=O)N2CCNCC2C(=O)N2CCOCC2)cc1Cl (configuration not stated)	i
CC(c1ccc(-c2ccc3c(c2)CCC3=O)cc1)N1CCOCC1 (configuration not stated)	i
COc1ccc(CNC(=O)C[C@@H]2CCNC[C@@H]2Cc2cc(-c3ccccc3)on2)cc1OC	i
Cc1nnc(SCC(=O)N(Cc2ccccn2)CC(C)C)s1	i
Clc1ccc2c(c1)c(-c1ccccc1)nc1nnnn12	i
Cc1cc2nnc(SCC(=O)c3ccc4c(c3)OCO4)n2c2ccccc12	i
CC(C)Cn1c(CN2CC(C)OC(C)C2)nc2c1c(=O)[nH]c(=O)n2C (configuration not stated)	i
Cc1nnc(C)c2c(C)n(C(C)c3ccccc3)c(C)c12 (configuration not stated)	47.0%*
